# Assay results: PMC4336329 (PLoS ONE, 2015)
# About 14,000 (4.5%) of roughly 310,000 compounds showed an effect of 50% or more. The effect is printed as a negative number. The full list was thinned out, with strong results kept by preference.
# Target: human ether-à-go-go-related gene (hERG) potassium channel (human, UniProt Q12809)
# Experiment: primary screen, population patch clamp on CHO cells stably expressing hERG; higher = less effect of the substance
# 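Further: peak tail current of the secondary pulse compared with the same well before compound.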
# Sequence of human ether-à-go-go-related gene (hERG) potassium channel (Q12809 whole entry, looked up): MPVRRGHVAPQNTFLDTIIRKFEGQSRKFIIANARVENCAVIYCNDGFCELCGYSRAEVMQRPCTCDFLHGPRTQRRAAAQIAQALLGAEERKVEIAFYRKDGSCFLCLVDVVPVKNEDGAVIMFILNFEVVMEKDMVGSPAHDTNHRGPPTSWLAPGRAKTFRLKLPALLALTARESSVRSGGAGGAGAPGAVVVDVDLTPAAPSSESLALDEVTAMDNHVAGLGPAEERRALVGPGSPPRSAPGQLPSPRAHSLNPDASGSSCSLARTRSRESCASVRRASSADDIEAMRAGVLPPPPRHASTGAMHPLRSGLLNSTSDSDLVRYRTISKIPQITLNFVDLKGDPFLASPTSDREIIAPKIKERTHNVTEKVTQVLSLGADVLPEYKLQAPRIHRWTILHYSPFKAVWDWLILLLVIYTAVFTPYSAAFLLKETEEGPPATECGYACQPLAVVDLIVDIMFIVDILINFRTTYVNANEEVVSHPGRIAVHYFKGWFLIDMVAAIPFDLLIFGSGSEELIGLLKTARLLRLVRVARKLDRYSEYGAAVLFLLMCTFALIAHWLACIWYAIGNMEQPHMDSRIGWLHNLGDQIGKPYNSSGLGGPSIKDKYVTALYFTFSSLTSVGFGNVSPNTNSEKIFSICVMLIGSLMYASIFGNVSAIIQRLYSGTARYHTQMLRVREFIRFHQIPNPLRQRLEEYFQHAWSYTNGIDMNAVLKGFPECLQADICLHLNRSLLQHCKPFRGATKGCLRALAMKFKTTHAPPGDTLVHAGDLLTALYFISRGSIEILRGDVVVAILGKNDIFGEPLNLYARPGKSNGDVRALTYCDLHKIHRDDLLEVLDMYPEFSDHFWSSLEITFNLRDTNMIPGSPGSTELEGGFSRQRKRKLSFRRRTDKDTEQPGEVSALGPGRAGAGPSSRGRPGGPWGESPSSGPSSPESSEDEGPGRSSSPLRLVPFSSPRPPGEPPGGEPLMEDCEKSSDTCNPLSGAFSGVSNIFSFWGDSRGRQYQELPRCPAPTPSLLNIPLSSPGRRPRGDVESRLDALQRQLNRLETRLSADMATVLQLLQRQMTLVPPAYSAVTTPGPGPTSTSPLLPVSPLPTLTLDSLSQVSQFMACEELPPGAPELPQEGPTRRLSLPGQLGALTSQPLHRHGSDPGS
row,Structure (SMILES),"hERG current change (%, negative = inhibition) at 10uM [%]"
1,COc1ccc(CCNC(=O)C2CCN(S(=O)(=O)c3ccc4nc5c(c(C(=O)O)c4c3)CCCC5)CC2)cc1OC,1.65
2,O=C(NCCC1=CCCCC1)c1c(O)nc2ccccn2c1=O,0.215
3,COc1ccc2nc3oc(C(=O)N4CCC5(CC4)OCCO5)cc3cc2c1,-16.5
4,O=C(OCCOc1ccccc1Cl)c1ccc(-n2cnnn2)cc1,-19.2
5,CCOC(=O)C1(CCOC)CCN(CC(C)Cc2ccc3c(c2)OCO3)CC1 (stereo not drawn),-43.1
6,Cc1cc(C(=O)N2CCN(c3ccc(C(F)(F)F)cn3)CC2)c(C)o1,-21.4
7,COC(=O)c1[nH]c2cccc(OC)c2c1NC(=O)CN1CC2(C)CC1CC(C)(C)C2 (stereo not drawn),9.92
8,COc1ccc(C(CNC(=O)c2oc3cc(C)c(Cl)cc3c2C)N2CCCCC2)cc1 (stereo not drawn),16.3
9,COc1ccc(OCC(=O)c2c(O)c3ccccc3oc2=O)cc1,-12.4
10,Cc1cc(C(=O)CC#N)c(C)n1-c1ccc(OC(F)F)cc1,-21.5
11,O=C(c1cccc(F)c1)N1CCC(c2nc3ccccc3s2)CC1,-49.9
12,Cc1cc(C)c2nc(SCC#N)cc(C)c2c1,13.5
13,O=C(NC1CC(=O)N(c2ccc3c(c2)OCCO3)C1)N1CCCCC1 (stereo not drawn),12.4
14,COc1ccc(N2CCN(C(CNC(=O)C(=O)NC3CC3)c3ccco3)CC2)cc1 (stereo not drawn),13.6
15,COc1ccc(C2(O)CCN(Cc3nnnn3Cc3ccc(C)cc3)CC2)cc1,-21.4
16,COc1ccc2c(c1)C(C)=CC(C)(C)N2C(=O)Nc1ccccc1,-14.9
17,CCN(CC)CCN(C(=O)C1=COCCO1)c1nc2c(OC)ccc(OC)c2s1.Cl,-78.3
18,CCCCCn1c(=O)c(C(=O)OCC)c(O)c2ccccc21,-64
19,COc1ccc(C2CC(c3ccc(F)cc3)n3nc(NC(=O)c4ccco4)nc3N2)cc1 (stereo not drawn),-60.3
20,CCN1CCC(N2CCN(c3ccc(F)cc3)CC2)CC1,-5.34
21,COc1cccc(CNC(=O)CCC2CCCN(C(=O)CCC(F)(F)F)C2)c1 (stereo not drawn),-5.17

row,Structure (SMILES),"hERG current change (%, negative = inhibition) at 10uM [%]"
1,CCc1c(C(=O)NCCc2cccc(C)c2)[nH]c(C)c1C(C)=O,12.2
2,CN1CCN(C2Cc3ccccc3Sc3ccc(Cl)cc32)CC1.O=C([O-])/C=C\C(=O)[O-] (stereo not drawn),-65.9
3,O=C(NCc1cccc(C(F)(F)F)c1)c1cccc(Cl)c1Cl,10.5
4,CCOc1ccc(CN2CCN(Cc3ccc4cc(F)ccc4n3)CC2CCO)cc1 (stereo not drawn),-75.7
5,O=C(O)C1CCCN(S(=O)(=O)c2ccc(F)cc2)C1 (stereo not drawn),20.4
6,Clc1ccc(C2=CSC3=NCCN23)c(Cl)c1.[Br-],-59.4
7,CN(Cc1ccccc1)C(=O)CCC1CCN(C(=O)CCC(F)(F)F)CC1,-4.45
8,O=S(=O)(c1cccc2nonc12)N1CCN(c2cccc(Cl)c2)CC1,-4
9,Cn1c(SCC(=O)N2CCOCC2)nc2c(c1=O)SCC2,15.8
10,CC(C)c1ccc(CN2CCC(C(=O)NCc3cccnc3)CC2)cc1.O=C(O)C(=O)O,-52.1
11,COc1ccc(CCNC(=O)CCC(=O)N2CCN(S(=O)(=O)c3ccccc3)CC2)cc1OC,4.4
12,CCN1CCN(C(=O)c2ccc(COc3cccc(Cl)c3)o2)CC1,-23.7
13,Nc1n[nH]c(N)c1N=Nc1ccccc1,16.7
14,Cl.Nc1nc(N2CCN(C/C=C/c3ccccc3)CC2)nc2ccccc12,-67.7
15,COc1ccccc1CN1C[C@@H]2C[C@@H](c3ccc(C)cc3)N3CCC[C@@]23C1=O,-43.6
16,CCCCn1c(=O)[nH]c(=O)c2c1nc(-c1ccc(OCC)cc1)n2CC,1.27
17,Cc1cccc(NC(=S)NC2CC3CCCC(C2)N3Cc2ccco2)c1 (stereo not drawn),-21.7
18,CSc1nc2sc3c(c2c(=O)n1C)CCCC3,-13.5
19,O=S(=O)(Nc1nc(CN2CCOCC2)nc2sc3c(c12)CCCC3)c1cc(F)ccc1F,-34.9
20,CCc1ccc(NC(=O)Nc2cc(C(=O)NCC3CCCO3)ccc2N2CC3CC(C2)c2cccc(=O)n2C3)cc1 (stereo not drawn),-17.6
21,CSc1ccc2c(c1)C(N1CCN(C)CC1)Cc1ccccc1S2.O=C([O-])/C=C\C(=O)[O-] (stereo not drawn),-65.2
